The panel holds about 79,000 compounds, 15% with a hit somewhere; the sample as a whole holds those more often. A number with no mark means an inactive call. Activity calls are given as the source filed them. No stated cut-off is given here; in the data, active means growth inhibition above about 70%; inactive means the rest.

Experiment [1] in a line: NCI Yeast Anticancer Drug Screen. Data for the rad50 strain (AID 155).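 Further: 0% = growth of vehicle-only cultures of the same strain.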 The following applies: S. cerevisiae rad50 strain growth inhibition; at 50.0 µM; hits give high values. The method in brief: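 DNA repair mutant yeast, compound exposure, growth read-out; inhibition is taken relative to vehicle.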
Experiment [2] is described as follows: NCI Yeast Anticancer Drug Screen. Data for the mec2-1 strain (AID 157). To be noted: S. cerevisiae mec2-1 strain, at 50.0 µM, hits give high values. In short, it runs like this:
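Readout is yeast growth inhibition, normalised to vehicle-treated controls, in the mec2-1 strain exposed to compound.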

Experiment [3] can be described thus: NCI Yeast Anticancer Drug Screen. Data for the sgs1 mgt1 strain (AID 161).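 Further: 0% = growth of cultures given vehicle only.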 To be noted: S. cerevisiae sgs1 mgt1 strain, at 50.0 µM, hits give high values. In short, it runs like this:
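This yeast growth screen uses a strain with defined DNA-repair lesions; compound-treated growth is compared with vehicle-treated growth.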

A short description of experiment [4]: NCI Yeast Anticancer Drug Screen. Data for the cln2 rad14 strain (AID 165).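 Further: 0% = growth equal to vehicle treated cultures.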 The following applies: S. cerevisiae cln2 rad14 strain, at 50.0 µM, hits give high values. In short, it runs like this:
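Relative to vehicle controls, growth inhibition of compound-treated cln2 rad14 yeast was recorded.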

A short description of experiment [5]: NCI Yeast Anticancer Drug Screen. Data for the bub3 strain (AID 167). The following applies: S. cerevisiae bub3 mutant strain, at 50.0 µM, hits give high values. In short, it runs like this: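 In this screen, a yeast mutant lacking normal mitotic checkpoint function is challenged with compound. Relative growth versus vehicle gives the inhibition value.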
A short description of experiment [6]: NCI Yeast Anticancer Drug Screen. Data for the mlh1 rad18 strain (AID 175). The following applies: S. cerevisiae mlh1 rad18 strain growth inhibition; at 50.0 µM; hits give high values. In short, it runs like this:
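Test agents were incubated with a yeast strain of defined genotype (DNA damage repair defect). Inhibition of growth was derived by comparison with vehicle-exposed cultures.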

With `O=P(O)(O)SP(=O)(O)O.[Mn]`, the growth inhibition was -14.7% in experiment [1]; -14.2% in experiment [2]; -1.9% in experiment [3]; -30.2% in experiment [4]; -11.7% in experiment [5].
For the compound `CC(=O)C(I)C(C)=O.[Cr]`, the growth inhibition in experiment [1] was 2.45%; in experiment [2], -18.9%; in experiment [3], 8.6%; in experiment [4] it was 16.4%; in experiment [5], 14.4%.
On the same counts, the results for `C/C=C(\C)C1(CC)C(=O)NC(=O)N(C)C1=O` (stereo not drawn) are 1.65%, 1.7%, 3.3%, -0.6% and -1.05%.
As for `C#[C][Sn]([CH2]CCC)([CH2]CCC)[CH2]CCC`, the growth inhibition in experiment [1] is 99% (active); in experiment [2] it was 99.5% (active); in experiment [3], 99.2% (active); in experiment [4], 99.1% (active); in experiment [5], 99.3% (active).
Consider `NCC(O)CSP(=O)(O)O` (stereo not drawn), for which the growth inhibition was -10.9% in experiment [1]; -9.85% in experiment [2]; -18.9% in experiment [3]; 24.5% in experiment [4]; -3.8% in experiment [5].
As to `O=C([O-])c1ccccc1[SH2+].[Cr+3].[NH-]CC[NH-].[NH-]CC[NH-].[O-][Cl+3]([O-])([O-])O`, the growth inhibition in experiment [1] is 11.9%; in experiment [2], -1.95%; in experiment [3], -11.8%; in experiment [4], -19.4%; in experiment [5] it was 1.35%.
As to `CN(C(=O)CCl)c1ccccc1`, the growth inhibition was 15.3% in experiment [1]; 13.7% in experiment [2]; 8.5% in experiment [3]; 11.2% in experiment [4]; 9.75% in experiment [5].
In the case of `O=C(NC1CCCCC1)C(Cl)(Cl)Cl`, the growth inhibition in experiment [1] was -3.1%; in experiment [2], -18.3%; in experiment [3], -1.85%; in experiment [4] it was -52%; in experiment [5] it was -4.75%.
Take `CN1CCOP(=O)(Oc2ccccc2)N1` (stereo not drawn): the growth inhibition in experiment [1] is -46%; in experiment [2], -17.4%; in experiment [3] it was -26.1%; in experiment [4] it was -64.2%; in experiment [5], 4.5%.
Take `Cc1ccc2c(c1)C(=S)N1CSCC1c1nncn1-2` (stereo not drawn): the growth inhibition in experiment [1] was 30.6%; in experiment [2] it was 30%; in experiment [3], 28.9%; in experiment [4], 20.9%; in experiment [5], 13.4%.
Take `[N-]=[N+]=C1C(=O)NN=C1c1ccccc1`: the growth inhibition is -9.6% in experiment [1]; -21.9% in experiment [2]; -25.4% in experiment [3]; 0.5% in experiment [4]; -17.2% in experiment [5].
Consider `C[C@@]1(C(=O)c2ccccc2)N(c2ccccc2)[C@@]1(C)C(=O)c1ccccc1`, for which the growth inhibition in experiment [1] is 8.9%; in experiment [2], 8.3%; in experiment [3], 4.35%; in experiment [4], 21.8%; in experiment [5], 16.1%.
For `CCC1(O)N=C(c2ccccc2)c2ccccc2-n2cccc21` (stereo not drawn), the growth inhibition in experiment [1] was 1.7%; in experiment [2], 4.25%; in experiment [3], 8.65%; in experiment [4], 0.55%; in experiment [5] it was 2.2%.
On the same counts, the results for `O=C(NCCO)c1cc([N+](=O)[O-])cc([N+](=O)[O-])c1` are -37.9%, -4.25%, -1.25%, -25.9% and -11.7%.
Turning to `CC(C)=CCN=C(N)N`, the growth inhibition in experiment [1] was -9.15%; in experiment [2] it was -51.1%; in experiment [3], -17.3%; in experiment [4], -8%; in experiment [5] it was -37.1%.
As for `Cc1ccc(S(=O)(=O)OC2CN3CCC2CC3)cc1` (stereo not drawn), the growth inhibition in experiment [1] is 62.4%; in experiment [2], -2.95%; in experiment [3], 42.7%; in experiment [4], 26.8%; in experiment [5], 38.4%; in experiment [6], 51.5%.
Turning to `Nc1ccc([As](=O)(O)O)cc1`, the growth inhibition in experiment [1] was 27.8%; in experiment [2], 19.8%; in experiment [3], 14.9%; in experiment [4], 11.8%; in experiment [5], 7.9%; in experiment [6], 21.3%.
On to `O=[N+]([O-])OC(c1ccncc1)C(O[N+](=O)[O-])c1ccncc1` (stereo not drawn), for which the growth inhibition in experiment [1] was 7.7%; in experiment [2], -2.35%; in experiment [3], -6.25%; in experiment [4], 16.9%; in experiment [5], -5.3%; in experiment [6], 21.3%.
On to `COC(=S)NP(=O)(NC(=S)OC)NC(=S)OC`, for which the growth inhibition is 11.7% in experiment [1]; -3.4% in experiment [2]; 9.65% in experiment [3]; -35% in experiment [4]; -1.95% in experiment [5]; 8.25% in experiment [6].
For `CCOP(=O)(O)C1CCCC(C)[N-]1.CCOP(=O)(O)C1CCCC(C)[N-]1.CCOP(=O)(O)C1CCCC(C)[N-]1.[Ti+3]` (stereo not drawn), the growth inhibition was 1.7% in experiment [1]; 0.1% in experiment [2]; -6.55% in experiment [3]; -24.1% in experiment [4]; -6.3% in experiment [5]; 2.6% in experiment [6].
For `CC[C@@H]1[C@H]2C[C@H]3[C@@H]4N(C)c5ccccc5[C@]45C[C@@H](C2[C@H]5O)N3[C@H]1O` (stereo partly drawn), the growth inhibition in experiment [1] is -12.4%; in experiment [2], -6.15%; in experiment [3], -5.15%; in experiment [4], 5.05%; in experiment [5] it was -13.7%; in experiment [6] it was 15.6%.
In the case of `CN(C)c1ccc([N+](=O)[O-])c([N+](=O)[O-])c1`, the growth inhibition in experiment [1] is -14.8%; in experiment [2], -12.5%; in experiment [3], -7.75%; in experiment [4], 7.95%; in experiment [5], -12.4%; in experiment [6], -3.05%.
For `COC(=O)CN(CCCl)P1(=O)OCCCN1CCCl` (stereo not drawn), the growth inhibition in experiment [1] was -17.4%; in experiment [2], -1.1%; in experiment [3], -5.5%; in experiment [4] it was 0.2%; in experiment [5], 10.3%; in experiment [6], -4.8%.

The values above are taken from PubChem BioAssay (NCI).
